# An excerpt weighted towards active compounds, which were near 0.43% of everything screened.
# Tb PFK inh: inhibitors of T. brucei phosphofructokinase; 0.17% of 330,000 active; O15648; T. brucei PFK, ADP-Glo luminescence; AID 485367; Potency, µM (titrated, usually from 57.5 µM), for the others: at the top dose activity, negative = inhibition, most hits filed as inhibitors; active = well fitted inhibition curve with a large enough effect; inconclusive = small, poorly fitted or top-dose-only effect, or effect the other way;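 note: potency is the fitted concentration of half-maximal effect; 0% = uninhibited 1x PFK enzyme wells and -100% = no-enzyme wells; nearly all actives have a fitted effect of over 60% in size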
#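 Compounds were pin-transferred as a titration series up to 57 uM into substrate buffer (0.5 mM F6P, 0.1 mM ATP, pH 8.0), then 1.25 nM PFK was added and reactions ran 45 min before ADP-Glo detection.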
# Menin-MLL FL inh: menin-MLL binding inhibition, fluorescein peptide. Fluorescence polarization, fluorescein-MLL peptide displacement from menin. 290,000 tested, under 10 active. AID 1766. FP activity change, % at 61.4 µM; active = well fitted curve in the direction sought with a large enough effect in the polarisation, not every such curve was filed as active; inconclusive = small, poorly fitted or top-dose-only effect, or effect the other way, or a change in a side signal; inactive = no such curve, though single readings can be large or run the other way; the % refers to the polarisation; note: % of control where 0% means no effect
# MLL CXXC-DNA inh: inhibitors of human MLL CXXC domain-DNA interaction. MLL-CXXC / FITC-HOXA9 DNA fluorescence polarization. Potency, µM (doses to about 115 µM), for inactives: top-dose activity change, negative = inhibition, most hits filed as inhibitors. 0.037% of 290,000 active. AID 2662; active = well fitted inhibition curve with a large enough effect in the polarisation, with a control signal flat, not every such curve was filed as active; inconclusive = small, poorly fitted or top-dose-only effect, or effect the other way, or a change in a side signal; inactive = no such curve, though single readings can be large or run the other way; the % refers to the polarisation; note: potency is the fitted concentration of half-maximal effect
#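 Fluorescence polarization: 7 uM MLL-CXXC (stock) preincubated 5 min with compounds, then 50 nM fluorescein-HOX-A9 DNA (stock) added; 30 min ambient. Buffer 50 mM Tris-HCl pH 7.5, 50 mM NaCl, 1 mM DTT, 0.05% BSA.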
# Menin MLL FP TR: menin-MLL binding inhibition, Texas Red mutant peptide. O00255. 0.23% of 270,000 active. AID 1768. Menin + Texas Red MLL mutant peptide, fluorescence polarization. Potency, µM (series often up to 61.6 µM), for inactives: at the top dose FP activity change, negative = inhibition, hits mostly inhibitors; active = well fitted inhibition curve with a large enough effect in the polarisation, with a control signal flat, not every such curve was filed as active; inconclusive = small, poorly fitted or top-dose-only effect, or effect the other way, or a change in a side signal; inactive = no such curve, though single readings can be large or run the other way; the % refers to the polarisation; note: potency is the fitted concentration of half-maximal effect; % of control where 0% means no effect
# RGS12 GoLoco inh: inhibitors of human Gai1-RGS12 GoLoco interaction (red fluorophore). P63096. 0.44% of 230,000 active. Gai1:RGS12 GoLoco peptide FP, rhodamine, 10 min. Potency, µM (titrated, usually from 61.6 µM), without a hit: at the highest dose activity, negative = inhibition, usual class: inhibitors; active = well fitted inhibition curve with a large enough effect, not every such curve was filed as active; inactive = no such curve, though single readings can be large or run the other way; note: potency is the fitted concentration of half-maximal effect; % is set by controls: 0 for no effect and ±100 for the full control effect; nearly all actives have a fitted effect of over 30% in size
# The depositor's hits bear a star; ? = inconclusive; nt = no result shown; ! = a repeat was not active; [ ] = dose if it differs, or a comment.
SMILES,Tb PFK inh,Menin-MLL FL inh,MLL CXXC-DNA inh,Menin MLL FP TR,RGS12 GoLoco inh
O=C(C[n+]1ccc(CCSc2ccc(F)cc2)cc1)c1ccccc1,?,?,31.5%,17.8µM*,90.4%
O=c1c2cc([N+](=O)[O-])ccc2nc(CN2CCN(c3ccccn3)CC2)n1-c1ccccc1F,-2.3%,-0.2,3.5%,27.2%,1.4%
CC(C)(C)C(=O)C1C(=O)c2ccccc2C1=O,nt,nt,nt,nt,10µM*
CC(c1ccccc1)C1OCC(C[N+]2(C)CCCCC2)O1 (configuration not stated),-8.3%,-5.0,?,-13.4%,10µM*
C#C[C@]1(O)CCC2C3CCC4=C/C(=N/OCC(=O)NC(C)C(=O)NC(CCSC)C(=O)O)CC[C@]4(C)C3CC[C@@]21C (some centres not stated),-13.5%,-16.0,4.0%,25.1µM*,nt
COc1cc2c(cc1OC)-c1cc3cc(OC)c(OC)cc3c(=O)n1CC2,nt,-0.8,nt,10.7%,-0.9%
O=C1C2C3c4ccccc4C(c4ccccc43)C2C(=O)N1c1nc(-c2ccccc2)cs1 (configuration not stated),1.0%,3.1,24.2%,11.2µM*,4.7%
N#Cc1cccc(-c2nc3cnc(N4CCOCC4)nc3n(C3CC3)c2=O)c1,nt,?,nt,?,3.16µM*
COC(=O)C1=C(C(=O)OC)[C@@H]2N(C)c3ccccc3[C@@]23C[C@@H](C(=O)OC)N(S(=O)(=O)c2ccc(C#N)cc2)C3=N1,nt,1.0[11.7 µM],nt,0.2%[11.7 µM],-0.8%[14.2 µM]
CC(C)=NO[C@@H](C)CN1CCCc2nc(C)c(C)cc21,nt,-1.0[11.7 µM],nt,-6.0%[11.7 µM],nt
CCOC(=O)C1=CC(OC(CC)CC)C(NC(C)=O)C(N)C1 (configuration not stated),nt,-1.3,2.6%,?,31.6µM*
COc1ccc(NS(=O)(=O)c2cc(NC(=O)/C=C/c3cc(OC)ccc3OC)ccc2N2CCCCC2)cc1,5.2%,0.3,2.6%,10µM*,10.7%
CC1=NC(=O)C(N=Nc2cccc(O)c2)N1c1ccccc1 (configuration not stated),2.9%,-0.4,-19.6%,?,15.8µM*
COc1cc(/C=C2/C(=O)NN(c3ccc(Cl)cc3)C2=O)cc(Br)c1O,1.1%,?,?,?,nt
CC(=O)Nc1ccc(N=Cc2c(O)c(C(=O)Nc3ccccc3)cc3ccccc23)cc1,0.7%,?,?,?,14.1µM*
NC1=Nc2cccc3cccc1c23,6.6%,-0.1,4.0%,-19.9%,20µM*
Cc1ccc(SCCc2cc[n+](CC(=O)c3ccccc3)cc2)cc1,5.0%,-2.2,4.5%,-14.5%,12.6%
CCCCC1OC23CCCCC2C(C#N)(C#N)C1(C#N)C(=N)O3 (configuration not stated),-1.5%,?,7.3%,?,28.2µM*
CC1=CC(=O)NP(=O)(Oc2ccc3ccccc3c2)N1 (configuration not stated),0.6%,1.0,1.2%,11.3%,12.6µM*
C=CCOC(=O)N[C@H](C[N+](=O)[O-])c1ccccc1,nt,-1.2,nt,-22.5%,0.8%
COCCCNC(=O)c1ccc2c3c(onc13)-c1ccccc1C2=O,-7.1%,?,-26.3%,nt,20µM*
O=C(O)c1cc2c(cc1S(=O)(=O)O)[C@H]1[C@@H](C3[C@H]2[C@@]2(Cl)C(Cl)=C(Cl)C3(Cl)C2(Cl)Cl)[C@]2(Cl)C(Cl)=C(Cl)C1(Cl)C2(Cl)Cl (some centres not stated),nt,nt,nt,nt,-20.7%[14.2 µM]
Cc1cc(C)c(C#N)c(=N)o1,-11.1%,-4.7,2.1%,1.6%,22.4µM*
CCN1CCN(Cc2nc3ccc([N+](=O)[O-])cc3c(=O)n2-c2ccccc2F)CC1,-12.0%,-10.9,?,10µM*,nt
CN(Cc1ccco1)c1ncnc2ccc(-c3ccc4c(c3)OCCO4)cc12,-2.7%,nt,nt,nt,nt
SMILES,Tb PFK inh,Menin-MLL FL inh,MLL CXXC-DNA inh,Menin MLL FP TR,RGS12 GoLoco inh
O=S1(=O)[C@H]([C@H]2CC3c4ccccc4C2c2ccccc23)[C@@H](N2CCCCC2)[C@@H]1c1ccccc1,nt,nt,nt,nt,3.6%[14.2 µM]
O=C(O)c1ccc2c(c1)C(=O)N(CCc1ccc(O)cc1)C2=O,3.1%,-2.3,nt,7.1%,nt
CCCCCCCCCn1ccc(=N)cc1,3.8%,-5.5,-6.0%,nt,2.0%
C=C1/C(=C\C=C2/CCC[C@]3(C)C([C@H](C)CCCC(C)(C)O)CC[C@@H]23)C[C@@H](O)C[C@@H]1O (some centres not stated),nt,nt,nt,nt,-2.2%
COC[C@H]1OC(=O)c2coc3c2[C@@]1(C)C1=C(C3=O)[C@H]2CCC(=O)[C@@]2(C)C[C@H]1OC(C)=O,nt,?,nt,10µM*,-0.6%
CC(=O)Nc1cccc([As](=O)(c2cccc(NC(C)=O)c2)c2cccc(NC(C)=O)c2)c1,-1.5%,-0.7,0.4%,nt,5.01µM*
COc1ccc(C(=O)c2c(N)sc3c2CCN(C)C3)cc1,1.7%,?,?,14.1µM*,nt
Cc1oc2c(O)c(O)ccc2c(=O)c1-c1cnn(-c2ccccc2)c1,-4.2%,-2.8,0.7%,24.5%,2.24µM*
Cc1ccc(-n2c(Cl)c(Cl)nc(Cl)c2=O)cc1,?,-4.5,-2.2%,-2.5%,2µM*
O=C(NC(=S)Nc1nc(-c2cccc3ccccc23)cs1)c1cc2ccccc2o1,-1.1%,6.5,6.8%,25.1µM*,-10.8%
O=C(N/N=C/c1ccncc1)c1cnccn1,0.6%,3.8,8.7%,nt,11.7%
CC(N)(C(=O)O)c1cccc(CC(=O)O)c1 (configuration not stated),nt,nt,nt,nt,7.8%
COc1cc2c(cc1OC)C1O[C@](CCCCN3C(=O)c4ccccc4C3=O)(C2)OC2=C1C(=O)OC1(CCCCC1)C2,-1.3%[11.5 µM],-0.5[11.7 µM],-18.1%[23 µM],-0.8%[11.7 µM],nt
COc1ccc2cc(C#N)c(SCC(=O)NNC(=O)Cc3ccccc3)nc2c1,0.0%,5.3,4.3%,11.2µM*,9.3%
COc1nc(Cl)cn(-c2ccc(C)cc2)c1=O,-5.4%,5.0,7.1%,0.6%,-0.9%
CCCN1CCC(=O)N(CCSc2ccc(Br)cc2)CC1,nt,-4.7,nt,-11.0%,nt
CC1(C)S[C@@H]2[C@H](NC(=O)[C@H](C(=O)O)c3ccsc3)C(=O)N2[C@H]1C(=O)O,0.2%,-4.0,-12.3%,0.6%,25.1µM*!
Cc1ccc(S(=O)(=O)/N=C2\C=C(Nc3cccc(C(=O)O)c3)C(=O)c3ccccc32)cc1,-3.5%,-13.2,?,?,nt
CN1/C(=C\C=[N+](C)c2ccccc2)C(C)(C)c2ccccc21,-0.2%,0.2,0.5%,nt,3.98µM*
Cc1ccc(NCc2ccccc2O)cc1,-1.8%,-0.4,-8.5%,11.5%,12.5%
CCCCC/C=C\C/C=C\C/C=C\C/C=C\CCCCCC(=O)NC(C)C(=O)O (configuration not stated),nt,0.0,nt,-1.9%,2.2%

# Screening results deposited in PubChem by National Center for Advancing Translational Sciences (NCATS).
